The text below walks through data of PubChem BioAssay (Tox21).

Structures are written as SMILES. Inconclusive results are not listed. Where a call stands in place of a potency, no number is given. Values without a mark were called inactive. Calls of active or inactive are those of the source. The call rests on the fitted dose curve; in most records, active means well fitted cell-killing curve with a large enough effect in the repeat runs; inconclusive means weak or mixed curves, or effect the other way; inactive means no such curve, though single readings can be large or run the other way.
Potency means the concentration at half of the fitted maximal effect.

This test is described as follows: qHTS assay to identify small molecule antagonists of the sonic hedgehog signaling (Shh) pathway - cell viability counter screen (AID 1259367). Further: nearly all actives have a fitted effect of over 55% in size. Particulars: NIH/3T3 Gli1-Luc viability, CellTiter-Fluor, 24 h; series mostly up to 92.4 µM. The text has this:
National Center for Advancing Translational Sciences [NCATS]
NIH Chemical Genomics Center [NCGC]
U.S. Environmental Protection Agency [EPA]
National Institutes of Environmental Health Sciences [NIEHS]
National Toxicology Program [NTP]
U.S. Food and Drug Administration [FDA]
The sonic hedgehog (Shh) pathway is essential for normal embryonic development. Dysregulation of the Shh pathway can cause severe developmental defects in organs. Therefore chemicals that interfere with the pathway are potential developmental toxicants. A cell line designated 3T3Gli1-Luc (DMB/OARSA/CFSAN/FDA, Laurel, MD), a NIH/3T3 derived clone containing stably integrated Gli1-Luc reporter is used to detect chemical interference of the Shh pathway, by changes in the expression of the firefly Luc gene under the control of the Gli1 transcriptional response element. This cell line was used to screen Tox21 libraries for identifying and prioritizing the potential developmental toxicants that interfere Shh pathway. Conditioned medium-stimulated mode was used to screen for chemicals inhibiting Shh signaling. The cytotoxicity of the compounds was tested in parallel by measuring the cell viability using CellTiter-Fluor assay system (Promega, Madison, WI) in the same wells.
Tox21 Assay Protocol Summary:
3T3 Gli1-Luc cells were dispensed at 2,000 per well in 5uL of culture medium into white solid bottom 1536-well plates (Greiner Bio-One, Monroe, NC) using a Multidrop Combi (Thermo Scientific, Waltham, MA) dispenser. The assay plates were incubated at 37 C and 5% CO2 for 4hr, and then 23nL of compounds dissolved in DMSO and positive control were transferred using a Pintool station (Wako, San Diego, CA). The compound transfer was followed by the addition of 1ul conditioned medium or assay buffer using two separate tips of Flying Reagent Dispenser (FRD, Aurora Discovery, San Diego, CA). The assay plates were incubated at 37C and 5% CO2 for 24hr. For viability read, after 23hr of compound treatment, 1uL of CellTiter-Fluor reagent (Promega Corporation, Madison, WI) was added to each well of the assay plates using Flying Reagent Dispenser (FRD, Aurora Discovery, San Diego, CA) and incubated the assay plates at 37C for 1hr. The fluorescence signal was quantified using a ViewLux plate reader (Perkin Elmer, Shelton, CT).
`CC(C)CCCC(C)CCO` (stereo not given): the Potency result was “inactive”. On the same count and under the same terms, the entry for `O=S(=O)(O)c1ccc(O)c2ncccc12` is “inactive”; for `O=C(O)Cc1cc(I)c(Oc2ccc(O)c(I)c2)c(I)c1` it is “inactive”. Turning to `CC(C)CCCCCCOC(=O)c1ccc(C(=O)OCCCCCCC(C)C)c(C(=O)OCCCCCCC(C)C)c1`, the Potency result was “inactive”. Same read-out and setting: under `CNCC[C@@H](Oc1ccccc1C)c1ccccc1` stands “inactive”; under `O=c1c2ccccc2nnn1CCl`, “inactive”. Same read-out and setting: under `OCCC1CCCCN1` (stereo not given) stands “inactive”; under `Cc1cccc(C(C)(C)C)c1O`, “inactive”; under `CN1CCC(=C2c3ccccc3C=Cc3ccccc32)CC1`, “inactive”. On to `CC(=O)N(O)CCCCCNC(=O)CCC(=O)N(O)CCCCCNC(=O)CCC(=O)N(O)CCCCCN`, for which the Potency entry is “inactive”. Still for that read-out and setting: under `Oc1ccc(C(O)CNCCCCCCNCC(O)c2ccc(O)c(O)c2)cc1O` (stereo not given) stands 29.8 µM (active). As to `CCCCCCCCCCCCCCCCCBr`, the viability change, negative = cytotoxic was -1.98% [at 19 µM]. As to `CCCCCCOC(=O)CCC`, the Potency entry is “inactive”.

As for `CN1CCN(C2=Nc3ccccc3Sc3ccc(Cl)cc32)CC1`, the Potency entry was “inactive”. Still for that read-out and setting: under `O=C(/C=C/c1ccc(O)c(O)c1)O[C@@H]1C[C@](O)(C(=O)O)C[C@@H](O)[C@H]1O` stands “inactive”; under `CC(CN)CCCN` (stereo not given), “inactive”. `C=C(C)C(=O)OCCN(C)C`: the Potency result is “inactive”.

For the compound `CC(C(=O)O)c1ccc(C(=O)c2ccccc2)s1` (stereo not given), the Potency entry was “inactive”. The same measure, in the same setting: the entry for `NCCCOCCOCCOCCCN` is “inactive”; for `CC(=O)OCCc1ccccc1` it is “inactive”; for `O=C1c2cccc(O)c2C(=O)c2c(O)cc(CO)cc21` it is “inactive”.

Take `Cc1cc(C)c(S(=O)(=O)O)cc1N=Nc1cc(S(=O)(=O)O)c2ccccc2c1O`: the Potency was 30.6 µM (active). Still for that read-out and setting: under `CCN(CC)CCNC(C(=O)OCCC(C)C)c1ccccc1` (stereo not given) stands “inactive”; under `N#Cc1cc2ccccc2c2ccccc12`, “inactive”.

As for `CCCCCC/C=C/C=O`, the Potency result was “inactive”.

On to `CN(c1nccc(=O)[nH]1)C1CCN(c2nc3ccccc3n2Cc2ccc(F)cc2)CC1`, for which the Potency entry was “inactive”. `Cc1c(Cn2ccnc2)c2ccccc2n1CCC(=O)O`: the Potency result is “inactive”. Still for that read-out and setting: the entry for `CC(C)NCC(O)c1cc(O)cc(O)c1` (stereo not given) is “inactive”. On the same count and under the same terms, the entry for `O=C1[C@H](CC[C@H](O)c2ccc(F)cc2)[C@@H](c2ccc(O)cc2)N1c1ccc(F)cc1` is “inactive”.

Take `CNS(=O)(=O)Cc1ccc2[nH]cc(CCN(C)C)c2c1`: the Potency result was “inactive”. Same read-out and setting: under `CC(C)(C)C(=O)OCOP(=O)(COCCn1cnc2c(N)ncnc21)OCOC(=O)C(C)(C)C` stands 9.44 µM (active); under `OCC1CC2CC1C1CCC(CO)C21` (stereo not given), “inactive”; under `CCC(=O)OC(C)(C)C1CC=C(C)CC1` (stereo not given), “inactive”. Still for that read-out and setting: the entry for `CCCCOc1cc(C(=O)OCCN(CC)CC)ccc1N` is “inactive”; for `CCCCCCCCCO` it is “inactive”; for `CCCOc1ccc2nc(NC(=O)OC)[nH]c2c1` it is “inactive”. The same measure, in the same setting: the entry for `Cc1cccc(OCCOc2cccc(C)c2)c1` is “inactive”; for `CC(=O)CC(=O)c1ccccc1` it is “inactive”. `CC(O)C1CCCCC1` (stereo not given): the Potency result was “inactive”.

Take `CC(=O)Nc1ccc(/C=N/NC(N)=S)cc1`: the Potency entry was “inactive”.
